Test results: the supplement of paper PMC10338343
± gives the standard deviation. The full ranking holds about 8,200 sequences; the median of “pre-steady-state target cleavage rate” is about 0.024, and the highest 2% start at about 1.3. What follows is part of a selection rich in the highest values, with near analogues and random picks from the rest.

Test system: MIWI (PIWIL1) piRISC loaded with L1MC piRNA (30 nt)
Assay: pre-steady-state target cleavage rate (min^-1); MIWI and MILI are mouse PIWI proteins and EfPiwi is from a freshwater sponge; tags in brackets are library labels; higher = faster piRNA-guided slicing of the target
Conditions: guide: L1MC piRNA 5'p-UAACUAAAUACUAUGCAAGCUGUAGGUCCU
Procedure: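 Cleave-'n-Seq: a library of target RNAs (target site embedded in constant flanks, ACAGCATTCCGCGTTAGTGATATCCG... 5' flank; DNA-blocked outside the site) at 0.1 nM was incubated with 1 nM active mouse MILI or MIWI piRISC (synthetic 5'-monophosphorylated piRNA guide) with or without 500 nM mouse GTSF1 at 33 °C for 1 min to 16 h. Uncleaved targets were sequenced and normalised to non-target controls, and the pooled three trials were fitted to a burst-and-steady-state model to give the pre-steady-state cleavage rate (min^-1; k3 is constrained to at most 1e-4). Sequence is the target site only; target names encode pairing extent (gX:gY) and contiguous / 1-mismatch / 2-mismatch / bulge geometry. Fits with R² ≤ 0 are excluded.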

[1] = auxiliary factor: 500 nM mouse GTSF1
[2] = auxiliary factor: none (no GTSF1)

Sequence | pre-steady-state target cleavage rate [1] | pre-steady-state target cleavage rate [2]
UCGAGCUACAGCUUGCAUAGUAUUUAGAAA | 0.407 ± 0.039 | 0.0061 ± 0.0023
AGGAGGUACAGCUUGCAUAGUAUUUAGUAA | 0.803 ± 0.079 | 0.0437 ± 0.0095
UCCUGGAUGUCGUUAGCAUAGUAUUUAGUUA | 0.0102 ± 0.0036 | 
UCCUGGUUCAGGUUGCAUAGUAUUUAGUUA | 0.711 ± 0.051 | 0.0138 ± 0.0041
UGGACCUACAGCUGCAUAGUAUUUAGUUA | 1.37 ± 0.11 | 0.00982 ± 0.0031
UCCACCUACAGGUUGCAUAGUAUUUAGUAA | 0.866 ± 0.1 | 0.0134 ± 0.0028
UCCACCUACAGCUUGCAUAGUAUAUACAAA | 0.413 ± 0.089 | 
AGGAGCUACAGCUAGCAUAGUAUUUAGUUA | 1.28 ± 0.076 | 0.0359 ± 0.0079
UCCUCCUCACAGCUUGCAUAGUAUUUAGUUA | 1.49 ± 0.064 | 0.0662 ± 0.014
UGUGACCUACAGCUUGCAUAGUAUUUAGUUA | 1.45 ± 0.063 | 0.0959 ± 0.018
UCCUCCUACCAGCUUGCAUAGUAUUUAGUUA | 1.15 ± 0.055 | 0.0479 ± 0.011
UGGACCUACAGCUUGGAUAGUAUUUAGAAA | 0.342 ± 0.047 | 0.0107 ± 0.003
UCCUGCUACAGCUUGCAUAGUAUUUAGUCUA | 0.156 ± 0.025 | 0.00747 ± 0.0028
UCCUGCUACAGCUUGCAUAGUAUAUACUUA | 0.111 ± 0.017 | 0.00755 ± 0.0036
UCGUCCUACAGCUUGCAUAGUAUUUAGUUA | 1.42 ± 0.041 | 0.0638 ± 0.0093
UCGACCAACUGCUUGCAUAGUAUUUAGUUA | 1.43 ± 0.041 | 0.0724 ± 0.012
UCCUGGAUGUCGUUGCAUAGUAUUUAGUUUA | 0.022 ± 0.0057 | 0.00499 ± 0.003
UGGACCUACAGCUGGCAUAGUAUUUAGUUA | 1.04 ± 0.044 | 0.0463 ± 0.011
AGGACCUUCAGCUUGGAUAGUAUUUAGUUA | 1.48 ± 0.052 | 0.0657 ± 0.012
UGGAACCUACAGCUUGCAUAGUAUUUAGUUA | 1.41 ± 0.1 | 0.0747 ± 0.016

Sequence | pre-steady-state target cleavage rate [1] | pre-steady-state target cleavage rate [2]
AGGACCUACGCUUGCAUAGUAUUUAGUUA | 1.27 ± 0.066 | 0.0719 ± 0.013
UGGACCUAAGCUUGCAUAGUAUUUAGUUA | 1.27 ± 0.083 | 0.0446 ± 0.012
UCCACCUACAGCUUGUAUAGUAUUUAGUUA | 1.18 ± 0.048 | 0.0524 ± 0.0091
UGGACCAACAGCUUGCAUAGUAUUUAGUUA | 1.35 ± 0.047 | 0.0769 ± 0.013
UCCACCUACAGCUUGGAUAGUAUUUAGAUA | 0.319 ± 0.042 | 0.0137 ± 0.0027
AGGACGUACAGCUUGCAUAGUAUUUAGUUA | 1.19 ± 0.048 | 0.0866 ± 0.014
UCCUGGAUGAGCUUGCAUAGUAUUUAGUGA | 0.703 ± 0.047 | 0.0519 ± 0.0094
UGGACCUACAGCUUGCUAAGUAUUUAGUUA | 0.2 ± 0.022 | 0.00384 ± 0.002
UCCUGGAACAGCUUGCAAAGUAUAUAGUUA | 0.459 ± 0.037 | 0.0164 ± 0.0061
UGGACGUACUGCUUGCAUAGUAUUUAGUUA | 1.01 ± 0.051 | 0.056 ± 0.0091
AGGACCAACAGCUUGCAAAGUAUUUAGUUA | 1.18 ± 0.038 | 0.0503 ± 0.01
AGGACGUUCAGCUUGCAUAGUAUUUAGUUA | 1.35 ± 0.063 | 0.0669 ± 0.01
AGGACCUACUGCUUCCAUAGUAUUUAGUUA | 0.069 ± 0.011 | 0.00657 ± 0.0012
UCCUCCUACAGCUUGGAUAGUAUUUAGUUA | 1.44 ± 0.045 | 0.0511 ± 0.0092
UCCUGGAUGUGCUUGCAUUGUAUUUAGUAA | 0.0234 ± 0.0059 | 0.00578 ± 0.0023
UCCUGCUUGAGCUUGCAUAGUAUUUAGUAA | 0.491 ± 0.051 | 0.0206 ± 0.004
UCCUCCUACAGCUUGCAUAGAAAUUAGUUA | 0.169 ± 0.019 | 0.00268 ± 0.0024
UCCUGGAACAGCUUGCUUUGUAUUUAGUUA | 0.0971 ± 0.011 | 0.00848 ± 0.0027
UCCUGGAACAGCUUGCAAUGUAUUUAGUUA | 0.265 ± 0.02 | 0.00723 ± 0.0039
UCCUGGAUGUGCUUGGAUAGUAUAUAGUUA | 0.0799 ± 0.017 | 0.0106 ± 0.0049

Sequence | pre-steady-state target cleavage rate [1] | pre-steady-state target cleavage rate [2]
UCCUGGAACAGCAUGCAUAGUAUUUAGUAA | 0.695 ± 0.061 | 0.0107 ± 0.0026
UCCUGGUUCAGCUUGCAUAGUAUUUACUUA | 0.18 ± 0.041 | 0.0237 ± 0.0048
UCCUGCUUGUGCUUGCAUAGUAUUUAGUAA | 0.133 ± 0.019 | 0.0144 ± 0.0036
UCGACCUACAGCUUGCAAAGUAUUUAGUAA | 0.99 ± 0.053 | 0.0245 ± 0.0048
UCGACCUAGAGCUUGCUUAGUAUUUAGUUA | 1.34 ± 0.048 | 0.0282 ± 0.0063
AGGACCAUCAGCUUGCAUAGUAUUUAGUUA | 1.3 ± 0.048 | 0.0926 ± 0.017
AGGACCUUCAGCUUGCAUAGUAUAUAGUUA | 0.827 ± 0.057 | 0.0427 ± 0.009
ACCACCUACAGCUUGCAUAGUAUUUAGUUA | 1.16 ± 0.056 | 0.0927 ± 0.017
UGGACCUACAGCUUGCAUAGUUAAUAGAAA | 0.0323 ± 0.01 | 
AGGACCAACUGCUUGCAUAGUAUUUAGUUA | 1.22 ± 0.056 | 0.0799 ± 0.014
UCCACCUACUGCUUGCAUACUAUUUAGUUA | 0.297 ± 0.026 | 0.0231 ± 0.0039
UCGACCUACAGCUUGCAUAGUUAAUAGUUA | 0.122 ± 0.019 | 0.00697 ± 0.0029
UCCUCCUACAGCUUGUCAUAGUAUUUAGUUA | 0.44 ± 0.046 | 
UCCACCAACAGCUUGCAUAGUAUUUAGUUA | 1.06 ± 0.037 | 0.0618 ± 0.011
AGGAUCCUACAGCUUGCAUAGUAUUUAGUUA | 1.4 ± 0.068 | 0.118 ± 0.023
ACGACCUACAGCUUGCAUAGUAUUUUCAAA | 0.618 ± 0.067 | 0.00505 ± 0.004
UGGACCUACAGCUUGCUUAGUAUUUAGUAA | 1.03 ± 0.073 | 0.0335 ± 0.0097
UCCUCCUACAGCUUGCAUAGUAUAAUGUUA | 0.346 ± 0.027 | 0.0146 ± 0.0024
UGGACCUACUGCUUGGAUAGUAUUUAGUUA | 1.65 ± 0.072 | 0.0542 ± 0.0088
